Assay outcomes as filed in PubChem BioAssay.
Hits are enriched below; roughly 2.9% of the tested compounds scored in any of these assays.
Nrf2 inh: blocks Nrf2 signaling; Potency, µM (doses to about 46 µM), hits mostly inhibitors; 360,000 tested, 2.1% active; AID 504444; A549 ARE-Fluc reporter, luciferase luminescence, 18-24 h; note: nearly all actives have a fitted effect of over 60% in size
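A549 ARE_Fluc cells (5000/well, 5% FBS OPTI-MEM) pre-incubated 2 h, then treated with compounds 18-24 h at 37C/5% CO2 in concentration-response. CellTiter-Fluor viability read first; BugLite luciferase luminescence after 15 min at room temperature gives Nrf2 activity.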
A549 tox: counter-screen for Nrf2 inhibitors: cytotoxicity in A549 cells | Potency, µM (series often up to 46 µM), most hits filed as inhibitors | A549 ARE-Fluc cells, CellTiter-Fluor viability, 18-24 h | 390,000 tested, 0.16% active
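Cytotoxicity counterscreen: CellTiter-Fluor fluorescence was measured in A549 ARE_Fluc cells after 18-24 h of compound exposure in a concentration series. The subsequent BugLite luminescent read reports ARE-luciferase activity.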
Nrf2 ARE act: Nrf2 pathway activation | 410,000 tested, 0.31% active | AID 624171 | AREc32 ARE-luciferase reporter (MCF7-derived line), luminescence, 24 h | Potency, µM (highest dose often 46.1 µM), most hits filed as activators; note: nearly all actives have a fitted effect of over 65% in size
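Reporter line AREc32 (ARE-Fluc), seeded overnight in OPTI-MEM with 5% FBS; compound pin-transferred, 24 hr at 37 deg C, 5% CO2; luminescent read-out.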
ATXN viability: viability counter-screen for ATXN expression inhibitors; S2 cells (HEK-293 line with an ATXN2-luciferase reporter) viability, CellTiter-Fluor protease fluorescence, 24 h; Potency, µM (doses to about 56.7 µM), hits mostly cytotoxic; 400,000 tested, 0.49% active; AID 651635; note: nearly all actives have a fitted effect of over 40% in size
ATXN2 expr inh: reduces ATXN2 reporter expression in HEK-293 cells; HEK-293 ATXN2-luciferase reporter, luminescence, 24 h; Potency, µM (titrated, usually from 57 µM), usual class: inhibitors; 360,000 tested, 0.72% active; AID 1745845; note: nearly all actives have a fitted effect of over 55% in size
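ATXN2-luciferase reporter cells (luciferase flanked by upstream and downstream ATXN2 gene portions) were treated 24 h at 37 °C with compounds at up to 57 uM. SteadyGlo luminescence gave expression; GF-AFC fluorescence gave viability.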
Hits are given with their value; 0 = inactive; ? = inconclusive; - = no result shown; [ ] = another dose, or the depositor's remark. Calls come from the whole dose curve; as a rule, active = well fitted curve in the direction sought with a large enough effect; inconclusive = small, poorly fitted or top-dose-only effect, or another doubt; inactive = no such curve, though single readings can be large; an effect the other way counts as inactive or inconclusive.

SMILES	Nrf2 inh	A549 tox	Nrf2 ARE act	ATXN viability	ATXN2 expr inh
Cn1nnnc1Sc1ncnc2scc(-c3cccc(S(C)(=O)=O)c3)c12	8.2µM	?	0	?	8.9µM
Cc1cc(S(=O)(=O)N2CCC(N3CCCCC3)CC2)ccc1-n1cnnn1	0	0	0	?	0
CCO[C@H]1OC(C(=O)N2CCN(Cc3ccccc3)CC2)=C[C@@H](C2CCCCC2)[C@@H]1CCCO	0	0	0	?	?
CCc1ccc(NC(=O)Nc2ccc3c(c2)N(C)C(=O)CS3)cc1	16µM	0	0	?	?
CCOC(=O)c1cc(S(=O)(=O)NCc2ccc(C)cc2)[nH]n1	-	0	0	0	0
C/C(=N/NC(=O)c1ccc(C)s1)c1cccc(NC(=O)COc2ccc(Cl)cc2Cl)c1	-	0	0	0	0
CCC1CSC(Nc2ccc(C(=O)/C=C/c3cccc(C)c3)cc2)=N1 (stereo unspecified)	23.1µM	0	0	0	0
O=C(C(Cc1ccccc1)N1C(=O)C2C3CCC(C3)C2C1=O)N1CCCCC1 (stereo unspecified)	0	0	0	0	0
COCc1cc(=O)n2[nH]c(C)c(-c3ccc(Cl)cc3)c2n1	-	-	0	0	-
COc1cc(-c2nc(-c3ccc(NC(=O)c4ccc5c(c4)OCO5)cc3)no2)cc(OC)c1OC	?	?	0	32µM	?
CSc1nc(N2CCOCC2)c2c(c1C#N)CC(C(C)C)OC2 (stereo unspecified)	?	0	0	0	0
Cc1nn(C)c(C)c1CNC(=O)c1cc2n(n1)C(C(F)(F)F)CC(c1cccs1)N2 (stereo unspecified)	18.4µM	0	0	?	0
O=C(COc1ccc(S(=O)(=O)N2CCOCC2)cc1)Nc1ccc(Br)cc1	?	0	0	?	-
CCn1c(/C=C/Nc2ccccc2)[n+](CC)c2cc(Cl)c(Cl)cc21	0	?	0	32µM	?
CCOc1ccc(CN(CCO)CCO)cc1C(=O)OC	0	0	0	0	0
COc1ccc(C(=O)c2coc(-c3ccccc3C(=O)O)c2C(=O)O)cc1	0	0	0	0	0
CC(=O)c1ccc(NC(=O)N2CCN(c3cccc(Cl)c3)CC2)cc1	9.2µM	0	0	0	0
COc1cc(OC)c2c(-c3ccccc3)cc(=O)oc2c1C(CCN1CCCC(C)C1)c1ccc2c(c1)OCO2 (stereo unspecified)	0	0	0	10µM	?
Cc1oc2c(c1C(=O)c1ccc(Cl)cc1)C(=O)C(=O)c1ccccc1-2	0	0	0	7.08µM	5.62µM
COc1cc(CCC(=O)N2CCN(S(=O)(=O)c3ccc(C)cc3)CC2)cc(OC)c1OC	0	0	0	0	0
COc1ccc(OC)c(NC(=O)C(C)OC(=O)c2cc3ccccc3[nH]2)c1 (stereo unspecified)	18µM	0	0	?	0
CC1CCN(Cc2c(C(=O)N/N=C/c3ccc(C(F)(F)F)cc3)nnn2-c2nonc2N)CC1	26µM	?	0	0	0
COc1ccccc1N=Nc1ccc(O)c2ncccc12	0	0	?	16µM	-
CCOC(COC(=O)c1ccccc1C(=O)O)c1ccccc1 (stereo unspecified)	-	-	0	0	-
Cc1c(Cl)cccc1NC(=O)c1cc(-c2ccco2)on1	?	0	12.6µM	0	0
SMILES	Nrf2 inh	A549 tox	Nrf2 ARE act	ATXN viability	ATXN2 expr inh
Cc1ccc([C@H]2C(C(=O)O)=CC[C@@H](c3ccc(Cl)cc3)N2S(=O)(=O)c2ccccc2C)cc1	0	0	0	?	0
CC(C)(C)c1ccc(C(=O)N2CCN(CCNC(=O)C(=O)NCc3ccc(Cl)cc3)CC2)cc1	21µM	?	0	0	0
Cc1cccc(OCC(=O)N2CCN(S(C)(=O)=O)CC2)c1	0	0	0	?	0
CCOc1ccc(C(=O)CC(NCc2cccs2)C(=O)O)cc1 (stereo unspecified)	0	0	11µM	0	0
O=C(Nc1ccncc1)C1CCN(S(=O)(=O)c2cccc(C(F)(F)F)c2)CC1	16.4µM	0	0	0	0
CCOC(=O)c1c(C)nc(-c2ccccc2)nc1N	?	0	13µM	0	0
CCc1cccc(NC(=O)CN(C)C2=NS(=O)(=O)c3ccccc32)c1	0	0	0	0	0
CCOC(=O)c1nc(N2CCN(C(=O)OCC)CC2)c2c3c(sc2n1)CCCC3	26µM	0	0	0	0
Cn1nc(-c2ccc(C(=O)Nc3cccc(Cl)c3)cc2)c2ccccc2c1=O	6.5µM	0	0	40µM	16µM
O=C(c1cn(-c2ccccc2)nc1-c1cccs1)N1CCN(c2ccccc2)CC1	?	0	0	0	0
CC(C)(C)C(=O)NC(=S)NNC(=O)c1sc2ccccc2c1Cl	5.8µM	?	0	-	17.8µM
Cc1ccc2cc(C#N)c(NCCNC(=O)C3CC3)nc2c1C	7.31µM	0	0	0	0
Cc1cccc(N2CCN(S(=O)(=O)c3cc(-c4cc(C)no4)ccc3C)CC2C)c1 (stereo unspecified)	7.31µM	0	0	0	0
CCOc1ccc(C(=O)Nc2ccc(Cc3ccncc3)cc2)cc1Br	15µM	?	0	0	?
Cc1ccc(Nc2c([N+](=O)[O-])c(=O)oc3ccccc23)cc1	18µM	?	?	0	?
CCCCCCCC(=O)OCC(O)CO (stereo unspecified)	0	0	0	0	0
CCCc1nc2ccc(NC(=O)c3cccs3)cc2c(=O)n1Cc1ccc(Cl)cc1	?	0	0	?	-
OCCC1CN(Cc2cccs2)CCN1Cc1ccccc1 (stereo unspecified)	0	0	0	0	0
COc1ccc(-c2nc(-c3ccc(NC(=O)c4ccncc4)cc3)no2)cc1OC	13µM	0	0	?	?
CC(C)c1ccc(NC(=O)CN2C(=O)COc3ccc(S(=O)(=O)N4CCCCCC4)cc32)cc1	0	0	0	-	-
CC(C)(C)NC(=O)/C(=C\c1ccco1)NC(=O)c1cccs1	0	0	0	0	0
COc1ccc(OC2CCN(S(=O)(=O)c3ccc(C(C)=O)cc3)CC2)cc1	21µM	0	0	0	0
CCN(CC)Cc1cc(Nc2c3ccccc3nc3c4ccccc4n(C)c23)cc(CN(CC)CC)c1O	?	16.4µM	?	31.6µM	20µM
CC(c1nc2scc(-c3ccccc3)c2c(=O)[nH]1)N1CCN(CC(=O)NC2CC2)CC1 (stereo unspecified)	0	0	0	0	0
CC(=O)O[C@]1(C(C)=O)CC[C@H]2[C@@H]3C=C(C)C4=CC(=O)CC[C@@H]4[C@H]3CC[C@@]21C	?	0	0	0	0
CCn1c(=NC(=O)CS(=O)(=O)c2ccc(C)cc2)sc2cccc(OC)c21	23µM	0	0	0	0
CCOc1c2c(c(-c3ccc4c(c3)OCO4)c3cc(OC)c(OC)cc13)C(=O)OC2	1.8µM	2.9µM	-	-	-
CCCCn1cc(S(=O)(=O)c2ccc(C)c(C)c2)c(=O)c2cc(F)c(N(CC)CC)cc21	26µM	0	0	-	-
CCOC(=O)c1sc(NC(=O)CSc2n[nH]c(-c3ccccc3)n2)c(C#N)c1C	23µM	0	0	?	0
